Screens: PubChem BioAssay, several laboratories
Hits are enriched below; roughly 1% of the tested compounds scored in any of these assays.
sEH activator = soluble epoxide hydrolase activators, primary screen, biochemical, human sEH; purified human sEH enzymatic activity, activator screen; actives 0.04% (n = 91,000); activation, % at 2 µM; AID 717, 2007; in the data active means activation above about 37%
Target sequence (P34913 whole entry, looked up): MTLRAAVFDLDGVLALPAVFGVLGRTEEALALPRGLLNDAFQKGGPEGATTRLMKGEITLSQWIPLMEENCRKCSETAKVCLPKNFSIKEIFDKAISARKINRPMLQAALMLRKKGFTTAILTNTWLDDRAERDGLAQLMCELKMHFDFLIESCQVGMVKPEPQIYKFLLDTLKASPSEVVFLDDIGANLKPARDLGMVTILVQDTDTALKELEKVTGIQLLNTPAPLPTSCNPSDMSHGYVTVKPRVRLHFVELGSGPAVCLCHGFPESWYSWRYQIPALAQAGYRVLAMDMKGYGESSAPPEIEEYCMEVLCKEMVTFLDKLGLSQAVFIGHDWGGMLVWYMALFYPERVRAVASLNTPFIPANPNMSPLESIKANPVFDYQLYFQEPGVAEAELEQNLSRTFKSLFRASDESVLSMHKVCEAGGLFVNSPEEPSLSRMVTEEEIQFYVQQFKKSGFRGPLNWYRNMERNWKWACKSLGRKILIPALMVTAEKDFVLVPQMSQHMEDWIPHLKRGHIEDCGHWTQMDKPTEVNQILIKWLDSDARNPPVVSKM
MRP resist rev = reversal of MRP1-mediated doxorubicin resistance, primary screen, H69AR cells, doxorubicin co-treatment | H69AR cells + 2 uM doxorubicin, CellTiter-Glo, 72 h | differential viability (reversal), % at 10 µM | actives 0.04% (n = 85,000) | AID 602, 2007;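 active means viability drop by adding the cancer drug above about 55%, with treated viability meeting a 40% cutoff, limit read from the data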;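 further: viability without doxorubicin minus viability with 2 µM doxorubicin for each compound; larger differential means the compound sensitizes cells more to doxorubicin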
SDO1 yeast rescue = growth rescue of sdo1-depleted yeast, primary screen, S. cerevisiae, bone marrow failure model | actives 0.21% (n = 140,000) | S. cerevisiae sdo1-depleted JHY4D growth rescue, OD600 30 h; stronger effect = higher value; pdr5 snq2 efflux-pump mutant strain | z-score at 10 µM;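 active means z-score above 3 at both the 24 hr and the 30 hr optical density reads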;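 further: z-score against mean and SD of all compound wells on the same plate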
MRP-1 activ = H69AR viability gain despite doxorubicin, primary screen, MRP-1 activator project, H69AR cells, CellTiter-Glo. viability increase, % at 10 µM. actives 0.61% (n = 140,000). viability rescue;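 active means viability gain under doxorubicin at or above a set limit, the compound median plus 3 SD, cut at about 4.7% in these data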;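 further: MRP-1 overexpressing cells given doxorubicin 25 µM after compound pretreatment; 18-22 h compound pretreatment then 72 h with doxorubicin before readout; 0% = doxorubicin-only wells and 100% = vehicle-treated cells without doxorubicin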
sEH inh = soluble epoxide hydrolase inhibitors, primary screen, biochemical, human sEH | actives 0.34% (n = 91,000) | inhibition, % at 2 µM | recombinant human sEH enzymatic activity assay | Bifunctional epoxide hydrolase 2 (Homo sapiens), P34913; in the data active means inhibition above about 80%
Phagocytosis inh = inhibitors of macrophage phagocytosis, primary screen, imaging, J774A.1 cells, IgG beads; AID 1029, 2008; inhibition, % at 5 µM; J774A.1 macrophage IgG-bead phagocytosis; actives 0.07% (n = 110,000);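 active means inhibition above the mean of the plate negative controls plus 5 SD, cut at about 13% in these data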;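 further: phagocytic index as fraction of beads internalized from green versus red external bead signal; plate controls were DMSO negative control for no effect and cytochalasin-D positive control for full effect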
SDO1 rescue DR = SDO1-depleted yeast growth rescue, concentration-response, diseases of bone marrow failure, JHY4D, OD600 | OD recovery (concentration not given with the values) | shares compounds with SDO1 yeast rescue | actives 44% (n = 440) | S. cerevisiae JHY4D (SDO1-depleted) growth rescue, 30 h; stronger effect = higher value; efflux-deficient strain, SNQ2 and PDR5 mutated;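 active means yeast growth recovered at 30 hours, either rising with dose fitted slope above 0.001 or with average optical density gain above 0.07, some results past the limit were not filed as active; inactive means growth falling with dose or no effect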;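 further: gain in OD600 from 0 h to 30 h averaged across all seven doses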
The depositor's hits bear a star; . = not tested or not shown.

SMILES	sEH activator	MRP resist rev	SDO1 yeast rescue	MRP-1 activ	sEH inh	Phagocytosis inh	SDO1 rescue DR
O=C(CSc1nnnn1-c1ccccc1)Nc1nsc(-c2ccccc2)n1	-17.4	-13.1	-0.36	-1.0	15.3	-0.5	.
COC(=O)Cn1cc(/C=N/NC(=O)c2ccc(C#N)cc2F)c2ccccc21	17.1	.	4.05*	-2.7	-14.2	3.7	0.0694
CCCCC1NC(=S)N(C2CCCCC2)C1=O (stereo unspecified)	.	.	-0.16	-0.9	.	-3.0	.
O=C(c1ccccc1)N(Cc1ccc(F)cc1)Cc1nc2ccccc2c(=O)[nH]1	-2.4	-11.1	-0.64	-3.3	7.7	.	.
Nc1[nH]nc2c1NN(c1ccc(Cl)cc1Cl)N2	.	.	-1.44	-2.7	.	-3.8	.
CCOC(=O)c1cc(NC(=O)N2CCCCC2)c(C)nc1C	-8.6	2.7	-0.24	-1.8	9.7	-2.8	.
Cc1ccc(-n2nnnc2SCC(=O)Nc2nc(-c3ccc(F)cc3)cs2)cc1C	3.0	.	0.64	-4.8	-3.0	.	0.0289
COc1ccc2c(c1)sc(N)[n+]2Cc1cc(C)cc2cccnc12	.	.	9.73*	-5.8	.	21.8	0.0648
O=C(NC1CCCCCC1)C1CCCN(S(=O)(=O)c2cnc[nH]2)C1 (stereo unspecified)	.	3.8	1.62	0.5	.	-0.3	.
O=[N+]([O-])c1cc(S(=O)(=O)N2CCCC2)ccc1N/N=C/c1ccncc1	.	.	0.23	-1.8	.	-9.2	0.0531
CCOc1cc(C#N)c(NC(=O)c2cccnc2)cc1OCC	8.5	.	1.39	-4.2	-10.2	.	0.0583
CCc1ccc(S(=O)(=O)NCCc2csc(-c3cccnc3)n2)s1	18.6	11.1	4.36*	-0.3	-20.5	-0.5	0.0517
CCc1ccc(S(=O)(=O)NCCc2csc(-c3ccccc3)n2)s1	-1.4	4.7	4.3*	-4.8	4.5	-0.3	0.0678
COc1ccc(C2C(C(=O)N3CCOCC3)=C(C)NC3=C2C(=O)CC(C)(C)C3)c(OC)c1 (stereo unspecified)	-3.3	-6.9	8.21*	-3.9	3.5	.	0.0589
Cc1ccc(C(C)C)cc1OCCCCN1CCCC1	.	.	-0.37	-3.1	.	12.1	.
COC(=O)c1c(C(=O)OC)c2cc(C)ccn2c1Cl	12.4	-13.6	10.6*	0.5	-12.3	-1.1	0.0837*
O=[N+]([O-])c1cc(S(=O)(=O)N2CCCC2)ccc1N/N=C/c1ccccn1	.	.	-0.33	-4.0	.	-4.5	.
COC(=O)c1ccc(C2c3c(oc4ccc(F)cc4c3=O)C(=O)N2CCO)cc1 (stereo unspecified)	.	8.7	1.93	0.9	.	-0.4	0.0608
CC1CCc2c(sc(NC(=O)CSc3nnc(-c4ccccc4)o3)c2C#N)C1 (stereo unspecified)	.	.	1.15	-2.3	.	-9.3	0.0914*
Cc1nc2nc(C)c(CCC(=O)NC(C)c3ccc4c(c3)OCCO4)c(C)n2n1 (stereo unspecified)	13.5	-6.0	1.99	-0.4	-11.2	.	0.0378
CCOc1ccccc1Nc1nnc(SCC(=O)NC(=O)c2cccn2C)s1	.	.	-0.15	-2.2	.	-5.8	.
COc1ccc2c(c1)CCc1c(C(=O)NCCc3ccc(OC)c(OC)c3)noc1-2	-45.0	17.1	0.22	-2.1	43.9	0.1	0.0375
CC(=S)c1c(C)cc2cc(C)ccn12	.	.	-0.46	-0.8	.	0.9	.
Cc1ccc2cc(C(c3nnnn3C(C)(C)C)N3CCCC3)c(=O)[nH]c2c1C (stereo unspecified)	.	-1.6	.	.	.	-0.2	.
CCC(=O)OCCn1c(=O)c2cc3c(=O)n(CCOC(=O)CC)c(=O)c3cc2c1=O	-9.9	6.5	2.61	-0.3	9.4	-0.1	0.0826*
SMILES	sEH activator	MRP resist rev	SDO1 yeast rescue	MRP-1 activ	sEH inh	Phagocytosis inh	SDO1 rescue DR
O=S(=O)(Nc1cccnc1)c1ccc(Cl)c(C(F)(F)F)c1	8.1	4.5	9.61*	-1.0	-5.7	-1.6	0.058
Cc1nc2cc(C(=O)OCC(=O)Nc3ccc(C#N)cc3)ccc2n1-c1ccccc1	.	.	-0.81	-1.9	.	-2.3	.
CCn1c(O)c(N=NC2=NC(=O)CS2)c2ccccc21	-3.5	.	15.9*	3.0	1.8	.	0.079
O=C(O)CC/C(=N\Nc1ccc(S(=O)(=O)N2CCCC2)cc1[N+](=O)[O-])c1cccs1	6.1	.	0.68	-1.4	-5.2	-0.9	.
BrC(=C\c1ccccc1)/C=N/N1CCN(c2ccccn2)CC1	7.0	.	-0.68	-3.4	-6.9	1.1	.
O=C1c2ccccc2CC1(Cc1ccccc1)Cc1ccccc1	4.4	9.7	-0.02	-3.8	-1.8	.	.
COc1ccc(-c2noc(CCC(=O)N(C)c3cccc(C)c3)n2)cc1	-2.9	9.4	4.31*	2.6	1.2	-0.5	0.0447
Cc1cc(C)nc(Nc2ncc(O)n2-c2ccc(C)c(C)c2)n1	13.4	8.7	5.87*	-0.7	-12.6	2.1	0.0769*
CCOc1ccc(C(=O)N2CCCC2)cc1OC	2.8	-5.9	0.75	0.3	-2.6	-0.3	.
COC(=O)c1cnn(-c2cc(Oc3cccc(C)c3)ncn2)c1N	-1.7	.	1.3	-0.2	0.9	.	.
CC1CCN(c2ccc(C(=O)NCc3ccco3)cc2[N+](=O)[O-])CC1	.	.	10.6*	-2.0	.	-0.7	0.0952*
O=C(CSc1nc(C2CC2)nc2ccccc12)N1c2ccccc2Sc2ccccc21	-0.7	.	-0.27	0.1	3.0	-1.0	.
CC1=C(C(=O)N2CCOCC2)C(c2ccccc2F)C2=C(CC(C)(C)CC2=O)N1 (stereo unspecified)	.	.	1.07	-1.6	.	1.6	.
COc1ccc(OCc2n[nH]c(=S)o2)cc1	-3.1	0.1	0.29	-1.4	1.4	0.6	.
Cc1ccccc1OC1C(=O)N(Cc2ccc3c(c2)OCO3)C1c1sccc1C (stereo unspecified)	-7.4	.	-1.03	-5.3	9.2	.	.
COc1ccccc1OCC(=O)O	-0.9	-1.4	0.33	-0.4	3.9	-1.4	.
O=C(NCCc1ccccc1)c1ccnc(/C=N/O)c1	-6.1	0.0	7.99*	-0.5	7.3	-0.3	0.0287
Cc1ccccc1N1CCN(Cc2c[nH]c3ccccc23)CC1	1.3	-1.5	7.55*	-3.1	1.4	0.8	0.0619
CCOc1ccc2nc(NC(=O)CCC(=O)c3cccs3)sc2c1	-6.6	-8.9	0.32	-2.2	9.5	-0.6	.
Nc1c(N2CCCC2)cc(Cl)c2nonc12	0.2	-11.3	-0.05	-2.5	3.3	-0.9	.
